Assay results as given in PubChem BioAssay (NCATS).
Records with an inconclusive call do not appear. A call without a number means that no potency is given here. Values without a mark were called inactive. Activity calls are given as the source filed them. Unless noted, calls come from the whole dose curve; as a rule, active = well fitted curve in the direction sought with a large enough effect; inconclusive = small, poorly fitted or top-dose-only effect, or another doubt; inactive = no such curve, though single readings can be large; an effect the other way counts as inactive or inconclusive.

Legend:
[1] = target: Calcium and integrin-binding protein 1 (Homo sapiens) (UniProt Q99828); assay: Primary qHTS for Identification of Calcium Integrin Binding Protein 1 (CIB1) Competitor (AID 1508620);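 note: GST tagged CIB1 binding a fluorescein labelled alphaIIb integrin peptide tracer; top concentration of the series differs between compounds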
Summary of the method: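 CIB1-GST (1 uM final) and compound incubated 15 min at room temperature before adding FITC-alphaIIb peptide tracer (100 nM final). Competition for binding read by fluorescence polarization (ex 480, em 540) after another 15 min at room temperature.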

[2] = target: Cytochrome P450 2D6 (Homo sapiens) (UniProt P10635); assay: Cytochrome P450 family 2 subfamily D member 6 (CYP2D6) small molecule antagonists: luciferase biochemical (cell-free) qHTS assay (AID 1645840; active = well fitted curve in the direction sought with a large enough effect in the repeat runs; an effect the other way counts as inactive or inconclusive; note: nearly all actives have a fitted effect of over 55% in size; note: potency is the fitted concentration of half-maximal effect)
Summary of the method: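 P450-Glo CYP2D6 system: proluciferin substrate converted by enzyme to luciferin, read by luminescence proportional to activity. Enzyme-substrate mix with compound 10 min at room temperature, then NADPH regeneration 1 h before detection reagent.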

[3] = Primary qHTS for inhibitors of nuclear receptor binding SET domain protein 2 (NSD2) in an isogenic RCH-ACV NSD2 p.E1099K mutant (9B) (AID 1645876); note: nearly all actives have a fitted effect of over 70% in size; note: potency is the fitted concentration of half-maximal effect
[4] = Primary qHTS for inhibitors of nuclear receptor binding SET domain protein 2 (NSD2) in an RCH-ACV wild type WT cells (2C) (AID 1645877); note: nearly all actives have a fitted effect of over 70% in size; note: potency is the fitted concentration of half-maximal effect
[5] = target: Cytochrome P450 2C9 (Homo sapiens) (UniProt P11712); assay: Cytochrome P450 family 2 subfamily C member 9 (CYP2C9) small molecule antagonists: luciferase biochemical (cell-free) qHTS assay (AID 1645842; active = well fitted curve in the direction sought with a large enough effect in the repeat runs; an effect the other way counts as inactive or inconclusive; note: potency is the fitted concentration of half-maximal effect; nearly all actives have a fitted effect of over 55% in size)
Summary of the method: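 P450-Glo CYP2C9 system: proluciferin substrate with enzyme in mix containing 0.4% BSA, 10 min at room temperature, then NADPH regeneration solution added and incubated 1 h at 37C. Detection reagent stopped reaction; luminescence read after 20 min as RLU.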

[6] = target: N-terminal Xaa-Pro-Lys N-methyltransferase 1 (Homo sapiens) (UniProt Q9BV86); assay: Confirmatory qHTS for Inhibitors of N-terminal methyltransferase 1 (NTMT1): MTaseGlo Assay (AID 1645874); note: nearly all actives have a fitted effect of over 65% in size; note: potency is the fitted concentration of half-maximal effect
Summary of the method: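 Enzyme mix (125 nM NTMT1, 100 uM SAM) + compound, 15 min RT; + 1 uM SPKRIA, 30 min RT, dark; MTase-Glo reagent 30 min, detection solution 30 min; luminescence. % inhibition vs no-enzyme/DMSO controls, 4-parameter Hill fit.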

Calcium and integrin-binding protein 1 (Homo sapiens), sequence (Q99828 whole entry, looked up): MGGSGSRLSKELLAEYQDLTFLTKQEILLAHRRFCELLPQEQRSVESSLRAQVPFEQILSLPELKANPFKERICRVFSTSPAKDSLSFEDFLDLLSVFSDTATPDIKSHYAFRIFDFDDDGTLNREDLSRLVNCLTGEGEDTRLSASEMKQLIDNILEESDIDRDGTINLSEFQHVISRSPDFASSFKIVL
Cytochrome P450 2D6 (Homo sapiens), sequence (P10635 whole entry, looked up): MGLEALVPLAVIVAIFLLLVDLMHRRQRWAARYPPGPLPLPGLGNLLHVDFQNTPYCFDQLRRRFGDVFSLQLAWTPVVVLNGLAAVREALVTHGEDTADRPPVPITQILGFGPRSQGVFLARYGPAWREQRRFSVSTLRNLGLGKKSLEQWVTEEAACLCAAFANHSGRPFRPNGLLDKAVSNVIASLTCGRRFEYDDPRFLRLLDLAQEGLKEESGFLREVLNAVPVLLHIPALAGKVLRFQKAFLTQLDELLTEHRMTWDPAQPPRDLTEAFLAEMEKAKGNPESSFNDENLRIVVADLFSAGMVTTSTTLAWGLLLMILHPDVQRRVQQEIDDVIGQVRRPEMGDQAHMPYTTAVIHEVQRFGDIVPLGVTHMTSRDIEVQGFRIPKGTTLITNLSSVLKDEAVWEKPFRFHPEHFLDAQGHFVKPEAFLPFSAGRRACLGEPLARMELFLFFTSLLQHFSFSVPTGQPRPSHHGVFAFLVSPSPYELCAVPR
N-terminal Xaa-Pro-Lys N-methyltransferase 1 (Homo sapiens), sequence (Q9BV86 whole entry, looked up): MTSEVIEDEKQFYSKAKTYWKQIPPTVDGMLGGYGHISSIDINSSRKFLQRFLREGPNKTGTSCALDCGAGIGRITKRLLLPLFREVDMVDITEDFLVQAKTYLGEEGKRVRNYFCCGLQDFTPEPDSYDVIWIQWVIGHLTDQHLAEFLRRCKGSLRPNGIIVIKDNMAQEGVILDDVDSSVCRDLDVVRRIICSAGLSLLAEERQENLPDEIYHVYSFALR
Cytochrome P450 2C9 (Homo sapiens), sequence (P11712 whole entry, looked up): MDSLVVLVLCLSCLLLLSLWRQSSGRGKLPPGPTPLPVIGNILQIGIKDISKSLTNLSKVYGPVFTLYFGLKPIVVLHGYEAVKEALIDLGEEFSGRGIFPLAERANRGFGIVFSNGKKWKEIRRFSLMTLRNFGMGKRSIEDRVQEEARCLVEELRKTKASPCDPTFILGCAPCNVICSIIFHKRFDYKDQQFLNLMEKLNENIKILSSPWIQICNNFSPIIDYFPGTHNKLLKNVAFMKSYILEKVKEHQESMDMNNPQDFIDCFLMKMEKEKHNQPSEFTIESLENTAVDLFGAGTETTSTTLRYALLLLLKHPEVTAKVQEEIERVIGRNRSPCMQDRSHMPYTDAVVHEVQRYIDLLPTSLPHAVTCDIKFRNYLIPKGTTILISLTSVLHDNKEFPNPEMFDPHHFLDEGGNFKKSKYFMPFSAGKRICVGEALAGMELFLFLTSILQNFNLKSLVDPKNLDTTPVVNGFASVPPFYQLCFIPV

In the case of `CCCC(=O)Nc1cccc(NC(=O)c2ccccc2Br)c1`, the Potency [1] is reported as “inactive”, the Potency [2] is reported as “inactive” and the Potency [3] is reported as “inactive”. The Potency [4] was “inactive”.

In the case of `NC(N)=NCCC[C@H](NC(=O)c1sccc1NS(=O)(=O)c1cccc2nsnc12)C(=O)O`, the Potency [1] is reported as “inactive”, the Potency [2] is reported as “inactive” and the Potency [3] is reported as “inactive”.

With `O=C(O)[C@H](Cc1ccccc1)Oc1ccc(-c2ccccc2)cc1` the Potency [1] was “inactive”, the Potency [2] was “inactive” and the Potency [3] was “inactive”. For the same molecule, the Potency [4] was “inactive”.

With `Cc1ccc(-n2nc(C(C)(C)C)cc2NC(=O)Nc2cc(COc3cccnc3)[nH]n2)cc1` the Potency [1] was “inactive”, the Potency [2] was 15.1 µM (active) and the Potency [3] was 18.3 µM (active). The Potency [4] was 9.16 µM (active).

In the case of `COc1ccc(NC(=O)c2ccc(-c3ccc(C(N)=O)cc3C)cc2)cc1N1CCN(C)CC1`, the Potency [1] is reported as “inactive”, the Potency [2] is reported as “inactive” and the Potency [4] is reported as 14.5 µM (active).

With `Cc1onc(-c2c(Cl)cccc2Cl)c1CC(=O)NCc1ccc(OCC(F)(F)F)nc1` the Potency [1] was “inactive” and the Potency [5] was 2.39 µM (active).

With `C=Cc1cc2oc(-c3ccc(O)c(F)c3)nc2cc1O` the Potency [6] was 31.6 µM (active).

In the case of `COc1cccc(C(=O)NCCNc2nc3cc(C)cc(C)c3cc2C#N)c1`, the Potency [6] is reported as “inactive”.

For `O=C(NCCN1CCCC1)c1cc(-c2ccc(CN3CCOCC3)cc2)nc2ccc(F)cc12`, the Potency [1] was “inactive”, the Potency [6] was “inactive” and the Potency [3] was “inactive”. The Potency [4] was “inactive”.

In the case of `C/C=C1\[C@H](O[C@@H]2O[C@H](CO)[C@@H](O)[C@H](O)[C@H]2O)OC=C(C(=O)OCCc2ccc(O)cc2)[C@H]1CC(=O)OCCc1ccc(O)cc1`, the Potency [1] is reported as “inactive” and the Potency [3] is reported as “inactive”.

For `COC(=O)C1C(c2ccc(O)cc2)C(C(=O)O)C1c1ccc(O)cc1` (stereo unspecified), the Potency [1] was “inactive” and the Potency [3] was “inactive”.

In the case of `CC(=O)NC(C(=O)OC1CCC(C)(C)C2CC=C3C(=O)OCC3C12C)C(C)C` (stereo unspecified), the Potency [1] is reported as “inactive” and the Potency [3] is reported as “inactive”.

With `CC(C)=CCC[C@](C)(O[C@@H]1O[C@H](CO)[C@@H](O)[C@H](O)[C@H]1O)[C@H]1CC[C@]2(C)[C@@H]1[C@H](O)CC1[C@@]3(C)CC[C@H](O)C(C)(C)C3[C@@H](O[C@@H]3O[C@H](CO)[C@@H](O)[C@H](O)[C@H]3O[C@@H]3O[C@@H](C)[C@H](O)[C@@H](O)[C@H]3O)C[C@]12C` (stereo partly specified) the Potency [1] was “inactive” and the activity change, negative = viability loss [3] was -2.5% [at 9.23 µM].

For `CCC(C)C(=O)O[C@H]1[C@@H](O[C@H]2O[C@H](CO)[C@@H](O)[C@H](O)[C@H]2O)O[C@H](CO)[C@@H](O)[C@@H]1O` (stereo partly specified), the Potency [1] was “inactive” and the Potency [3] was “inactive”.

For `CC(=O)O[C@H]1[C@H](OC(=O)C(C)C)[C@]2(C)OC3(CC[C@]2(C)[C@H]2CCC[C@]4(CO4)[C@]12C)COC(=O)C3` (stereo partly specified), the Potency [1] was “inactive” and the Potency [3] was “inactive”.

In the case of `C=C1CC/C=C(/CO)C(=O)C[C@@H]2[C@@H]1C[C@@]2(C)COC(C)=O`, the Potency [1] is reported as “inactive” and the Potency [3] is reported as “inactive”.

With `CC1=CC[C@@]2(C)CC[C@@](O)(C(C)C)[C@@H]2[C@@H](O)C1` the Potency [1] was “inactive” and the Potency [3] was “inactive”.

In the case of `O=C(OC1C=C(CO)C2C(OC3OC(CO)C(O)C(O)C3O)OC=CC12O)c1ccc(O)cc1` (stereo unspecified), the Potency [1] is reported as “inactive” and the Potency [3] is reported as “inactive”.

With `C=C1CCC2C(C)(C(=O)OC)CCCC2(C)C1CCC1=CCOC1=O` (stereo unspecified) the Potency [1] was “inactive” and the Potency [3] was “inactive”.

With `COC(=O)C(CC1(OC(=O)C(C)C)c2ccccc2N2C(=O)C(C)(C)N(O)C21)n1cnc2ccccc2c1=O` (stereo unspecified) the Potency [1] was “inactive” and the Potency [3] was “inactive”.

In the case of `CC(C)c1cc2c(c(O)c1O)[C@@]13CCCC(C)(C)C1[C@@H](O)[C@@H]2OC3=O` (stereo partly specified), the Potency [1] is reported as “inactive” and the Potency [6] is reported as “inactive”.

With `C=C1CCC2[C@@](C)(C(=O)O)CCC[C@@]2(C)[C@@H]1CCc1ccoc1` (stereo partly specified) the Potency [1] was “inactive” and the Potency [3] was “inactive”.

In the case of `CC(O)C/C=C/C=C/C(=O)OC1C=C2COC(=O)C2(O)C2(C)CCCC(C)(C)C12` (stereo unspecified), the Potency [1] is reported as “inactive” and the Potency [3] is reported as “inactive”.

With `COc1c(C)c(OCC=C(C)C)cc2c1COC2=O` the Potency [1] was “inactive” and the Potency [3] was “inactive”.
